Assay results: the supplement of paper PMC11732987, “Enantioselective OTUD7B fragment discovery through chemoproteomics screening and high-throughput optimisation” (Communications Chemistry, 2025)

What was measured:
Test in all cases: log2 ratio of Biotin-Ahx-Ub-VS probe labelling (fragment/DMSO); higher = less target engagement (more negative = stronger competition), active = hit call of the paper (q ≤ 0.05, log2 ratio ≤ -1)
Details in all cases: compound concentration: 200 uM; treatment time: 3 h
[1] = biological target: T1, USP19 (UniProt O94966)
T1 sequence (whole entry): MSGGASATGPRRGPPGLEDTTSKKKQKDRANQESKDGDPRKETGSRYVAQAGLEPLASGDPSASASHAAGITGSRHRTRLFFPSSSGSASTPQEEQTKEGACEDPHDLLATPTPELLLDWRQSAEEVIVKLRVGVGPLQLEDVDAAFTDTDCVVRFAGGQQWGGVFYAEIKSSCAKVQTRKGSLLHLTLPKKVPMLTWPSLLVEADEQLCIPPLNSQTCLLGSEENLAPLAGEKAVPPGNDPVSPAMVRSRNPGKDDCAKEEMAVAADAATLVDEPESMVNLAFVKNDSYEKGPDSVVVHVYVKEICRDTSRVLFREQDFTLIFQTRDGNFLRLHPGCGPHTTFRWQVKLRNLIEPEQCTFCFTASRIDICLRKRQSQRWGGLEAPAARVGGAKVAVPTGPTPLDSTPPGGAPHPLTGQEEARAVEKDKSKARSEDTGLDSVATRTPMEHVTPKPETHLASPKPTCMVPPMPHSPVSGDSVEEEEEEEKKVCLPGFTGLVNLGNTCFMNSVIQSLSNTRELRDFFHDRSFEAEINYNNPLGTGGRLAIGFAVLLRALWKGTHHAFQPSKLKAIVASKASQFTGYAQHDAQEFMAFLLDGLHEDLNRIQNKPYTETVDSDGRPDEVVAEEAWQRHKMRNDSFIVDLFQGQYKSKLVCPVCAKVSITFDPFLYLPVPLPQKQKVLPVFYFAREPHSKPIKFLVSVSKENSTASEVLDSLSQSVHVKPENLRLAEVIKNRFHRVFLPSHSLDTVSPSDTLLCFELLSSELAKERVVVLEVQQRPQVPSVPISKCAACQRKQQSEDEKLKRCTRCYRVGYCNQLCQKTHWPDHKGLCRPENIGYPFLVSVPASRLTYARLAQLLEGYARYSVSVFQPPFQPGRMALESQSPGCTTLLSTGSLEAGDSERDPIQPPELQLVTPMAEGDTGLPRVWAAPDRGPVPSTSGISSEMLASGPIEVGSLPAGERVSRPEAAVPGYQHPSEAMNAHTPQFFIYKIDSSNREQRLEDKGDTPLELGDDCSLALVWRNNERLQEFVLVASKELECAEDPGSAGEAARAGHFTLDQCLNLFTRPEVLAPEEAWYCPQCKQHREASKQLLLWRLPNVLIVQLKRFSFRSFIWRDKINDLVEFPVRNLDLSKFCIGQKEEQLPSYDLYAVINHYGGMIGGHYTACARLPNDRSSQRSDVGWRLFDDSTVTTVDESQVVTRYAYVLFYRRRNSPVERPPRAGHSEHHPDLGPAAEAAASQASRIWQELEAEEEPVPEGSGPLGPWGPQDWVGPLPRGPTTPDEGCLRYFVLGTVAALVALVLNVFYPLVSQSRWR
In short: (§1)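 HEK293T lysate in Tris/CHAPS/IGEPAL buffer with protease inhibitors (495 µg per sample) was given fragment at 200 µM or vehicle for 3 h, in triplicate. It then received Biotin-Ahx-Ub-VS at 0.5 µM final for 1 h. Labelled DUBs were NeutrAvidin-enriched, digested with LysC and trypsin, and run by diaPASEF LC-MS/MS. Values are average log2 fragment/vehicle ratios by unpaired t-test on global-median-normalised Spectronaut quantities of proteins with ≥2 unique peptides.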

[2] = biological target: T2, USP22 (UniProt Q9UPT9)
T2 sequence (whole entry): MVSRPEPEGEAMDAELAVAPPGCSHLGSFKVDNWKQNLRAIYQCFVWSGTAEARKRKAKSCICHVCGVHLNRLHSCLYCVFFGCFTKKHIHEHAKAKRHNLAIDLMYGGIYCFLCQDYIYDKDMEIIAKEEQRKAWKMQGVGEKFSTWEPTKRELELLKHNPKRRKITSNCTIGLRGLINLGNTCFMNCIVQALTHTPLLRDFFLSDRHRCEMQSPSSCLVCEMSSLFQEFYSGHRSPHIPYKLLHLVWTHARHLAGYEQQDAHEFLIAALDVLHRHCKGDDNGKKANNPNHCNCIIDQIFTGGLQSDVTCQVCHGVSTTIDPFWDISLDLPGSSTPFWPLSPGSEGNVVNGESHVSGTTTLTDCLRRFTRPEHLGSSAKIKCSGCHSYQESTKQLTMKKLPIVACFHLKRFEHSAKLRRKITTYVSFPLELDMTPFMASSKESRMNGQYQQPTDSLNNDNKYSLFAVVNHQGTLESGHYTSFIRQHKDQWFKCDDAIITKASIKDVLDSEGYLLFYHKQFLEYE
In short: as §1

[3] = biological target: USP24 (UniProt Q9UPU5)
In short: as §1

[4] = biological target: T3, USP25 (UniProt Q9UHP3)
T3 sequence (whole entry): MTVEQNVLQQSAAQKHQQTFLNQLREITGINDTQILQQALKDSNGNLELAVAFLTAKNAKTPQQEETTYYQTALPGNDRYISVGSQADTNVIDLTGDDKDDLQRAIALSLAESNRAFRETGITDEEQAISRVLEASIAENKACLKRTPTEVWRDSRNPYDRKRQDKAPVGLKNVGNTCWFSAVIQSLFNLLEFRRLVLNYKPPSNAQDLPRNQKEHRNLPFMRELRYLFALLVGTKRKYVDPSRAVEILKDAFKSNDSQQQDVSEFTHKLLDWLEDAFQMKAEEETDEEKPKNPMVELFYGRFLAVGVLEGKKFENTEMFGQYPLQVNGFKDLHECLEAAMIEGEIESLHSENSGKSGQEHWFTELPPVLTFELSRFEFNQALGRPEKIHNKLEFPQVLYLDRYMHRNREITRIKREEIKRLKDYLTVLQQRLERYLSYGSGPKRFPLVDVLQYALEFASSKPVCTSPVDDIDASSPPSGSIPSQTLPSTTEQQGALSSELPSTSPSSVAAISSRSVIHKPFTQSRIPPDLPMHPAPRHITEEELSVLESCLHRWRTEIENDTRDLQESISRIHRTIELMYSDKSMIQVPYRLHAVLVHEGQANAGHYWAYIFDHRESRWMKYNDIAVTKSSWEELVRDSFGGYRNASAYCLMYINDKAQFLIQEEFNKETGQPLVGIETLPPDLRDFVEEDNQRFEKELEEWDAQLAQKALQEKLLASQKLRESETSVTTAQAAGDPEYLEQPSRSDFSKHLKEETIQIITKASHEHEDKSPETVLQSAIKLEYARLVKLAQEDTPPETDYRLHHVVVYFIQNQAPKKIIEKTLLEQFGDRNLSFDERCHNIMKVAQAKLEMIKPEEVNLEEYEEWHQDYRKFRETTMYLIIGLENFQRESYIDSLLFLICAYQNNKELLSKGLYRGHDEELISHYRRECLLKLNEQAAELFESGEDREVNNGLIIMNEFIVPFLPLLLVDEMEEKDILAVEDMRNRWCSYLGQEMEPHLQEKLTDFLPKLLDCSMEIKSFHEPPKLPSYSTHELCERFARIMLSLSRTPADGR
In short: as §1

[5] = biological target: T4, USP28 (UniProt Q96RU2)
T4 sequence (whole entry): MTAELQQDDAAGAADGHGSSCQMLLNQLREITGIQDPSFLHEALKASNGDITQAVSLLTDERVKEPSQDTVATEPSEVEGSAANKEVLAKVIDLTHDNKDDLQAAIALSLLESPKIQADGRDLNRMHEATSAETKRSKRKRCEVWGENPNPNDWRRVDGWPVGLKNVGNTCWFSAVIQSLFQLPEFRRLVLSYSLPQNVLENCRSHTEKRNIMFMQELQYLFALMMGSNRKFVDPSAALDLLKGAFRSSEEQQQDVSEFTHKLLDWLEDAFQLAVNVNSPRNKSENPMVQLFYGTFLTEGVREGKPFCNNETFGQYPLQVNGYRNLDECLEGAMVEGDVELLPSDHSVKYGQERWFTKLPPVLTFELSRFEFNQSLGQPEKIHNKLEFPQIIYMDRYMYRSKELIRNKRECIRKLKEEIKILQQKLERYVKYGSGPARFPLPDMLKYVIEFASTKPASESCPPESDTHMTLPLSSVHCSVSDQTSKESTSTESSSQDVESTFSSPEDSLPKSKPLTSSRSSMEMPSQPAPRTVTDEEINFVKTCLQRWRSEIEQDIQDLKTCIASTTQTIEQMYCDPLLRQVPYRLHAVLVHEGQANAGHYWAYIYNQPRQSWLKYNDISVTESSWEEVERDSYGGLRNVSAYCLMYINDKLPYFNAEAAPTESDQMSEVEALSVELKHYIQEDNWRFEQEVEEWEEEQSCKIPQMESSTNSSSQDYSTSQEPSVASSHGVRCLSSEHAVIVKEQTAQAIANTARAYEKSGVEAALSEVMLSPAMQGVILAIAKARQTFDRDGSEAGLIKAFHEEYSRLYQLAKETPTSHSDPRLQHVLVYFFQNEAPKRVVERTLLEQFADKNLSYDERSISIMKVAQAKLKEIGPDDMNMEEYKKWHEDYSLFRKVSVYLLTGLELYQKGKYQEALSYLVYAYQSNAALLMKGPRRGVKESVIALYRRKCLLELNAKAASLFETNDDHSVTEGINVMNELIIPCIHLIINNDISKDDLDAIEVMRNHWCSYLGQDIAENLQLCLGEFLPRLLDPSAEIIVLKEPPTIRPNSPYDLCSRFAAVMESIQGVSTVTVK
In short: as §1

Measured: log2 ratio of Biotin-Ahx-Ub-VS probe labelling

Chain of USP24 (Q9UPU5 whole entry): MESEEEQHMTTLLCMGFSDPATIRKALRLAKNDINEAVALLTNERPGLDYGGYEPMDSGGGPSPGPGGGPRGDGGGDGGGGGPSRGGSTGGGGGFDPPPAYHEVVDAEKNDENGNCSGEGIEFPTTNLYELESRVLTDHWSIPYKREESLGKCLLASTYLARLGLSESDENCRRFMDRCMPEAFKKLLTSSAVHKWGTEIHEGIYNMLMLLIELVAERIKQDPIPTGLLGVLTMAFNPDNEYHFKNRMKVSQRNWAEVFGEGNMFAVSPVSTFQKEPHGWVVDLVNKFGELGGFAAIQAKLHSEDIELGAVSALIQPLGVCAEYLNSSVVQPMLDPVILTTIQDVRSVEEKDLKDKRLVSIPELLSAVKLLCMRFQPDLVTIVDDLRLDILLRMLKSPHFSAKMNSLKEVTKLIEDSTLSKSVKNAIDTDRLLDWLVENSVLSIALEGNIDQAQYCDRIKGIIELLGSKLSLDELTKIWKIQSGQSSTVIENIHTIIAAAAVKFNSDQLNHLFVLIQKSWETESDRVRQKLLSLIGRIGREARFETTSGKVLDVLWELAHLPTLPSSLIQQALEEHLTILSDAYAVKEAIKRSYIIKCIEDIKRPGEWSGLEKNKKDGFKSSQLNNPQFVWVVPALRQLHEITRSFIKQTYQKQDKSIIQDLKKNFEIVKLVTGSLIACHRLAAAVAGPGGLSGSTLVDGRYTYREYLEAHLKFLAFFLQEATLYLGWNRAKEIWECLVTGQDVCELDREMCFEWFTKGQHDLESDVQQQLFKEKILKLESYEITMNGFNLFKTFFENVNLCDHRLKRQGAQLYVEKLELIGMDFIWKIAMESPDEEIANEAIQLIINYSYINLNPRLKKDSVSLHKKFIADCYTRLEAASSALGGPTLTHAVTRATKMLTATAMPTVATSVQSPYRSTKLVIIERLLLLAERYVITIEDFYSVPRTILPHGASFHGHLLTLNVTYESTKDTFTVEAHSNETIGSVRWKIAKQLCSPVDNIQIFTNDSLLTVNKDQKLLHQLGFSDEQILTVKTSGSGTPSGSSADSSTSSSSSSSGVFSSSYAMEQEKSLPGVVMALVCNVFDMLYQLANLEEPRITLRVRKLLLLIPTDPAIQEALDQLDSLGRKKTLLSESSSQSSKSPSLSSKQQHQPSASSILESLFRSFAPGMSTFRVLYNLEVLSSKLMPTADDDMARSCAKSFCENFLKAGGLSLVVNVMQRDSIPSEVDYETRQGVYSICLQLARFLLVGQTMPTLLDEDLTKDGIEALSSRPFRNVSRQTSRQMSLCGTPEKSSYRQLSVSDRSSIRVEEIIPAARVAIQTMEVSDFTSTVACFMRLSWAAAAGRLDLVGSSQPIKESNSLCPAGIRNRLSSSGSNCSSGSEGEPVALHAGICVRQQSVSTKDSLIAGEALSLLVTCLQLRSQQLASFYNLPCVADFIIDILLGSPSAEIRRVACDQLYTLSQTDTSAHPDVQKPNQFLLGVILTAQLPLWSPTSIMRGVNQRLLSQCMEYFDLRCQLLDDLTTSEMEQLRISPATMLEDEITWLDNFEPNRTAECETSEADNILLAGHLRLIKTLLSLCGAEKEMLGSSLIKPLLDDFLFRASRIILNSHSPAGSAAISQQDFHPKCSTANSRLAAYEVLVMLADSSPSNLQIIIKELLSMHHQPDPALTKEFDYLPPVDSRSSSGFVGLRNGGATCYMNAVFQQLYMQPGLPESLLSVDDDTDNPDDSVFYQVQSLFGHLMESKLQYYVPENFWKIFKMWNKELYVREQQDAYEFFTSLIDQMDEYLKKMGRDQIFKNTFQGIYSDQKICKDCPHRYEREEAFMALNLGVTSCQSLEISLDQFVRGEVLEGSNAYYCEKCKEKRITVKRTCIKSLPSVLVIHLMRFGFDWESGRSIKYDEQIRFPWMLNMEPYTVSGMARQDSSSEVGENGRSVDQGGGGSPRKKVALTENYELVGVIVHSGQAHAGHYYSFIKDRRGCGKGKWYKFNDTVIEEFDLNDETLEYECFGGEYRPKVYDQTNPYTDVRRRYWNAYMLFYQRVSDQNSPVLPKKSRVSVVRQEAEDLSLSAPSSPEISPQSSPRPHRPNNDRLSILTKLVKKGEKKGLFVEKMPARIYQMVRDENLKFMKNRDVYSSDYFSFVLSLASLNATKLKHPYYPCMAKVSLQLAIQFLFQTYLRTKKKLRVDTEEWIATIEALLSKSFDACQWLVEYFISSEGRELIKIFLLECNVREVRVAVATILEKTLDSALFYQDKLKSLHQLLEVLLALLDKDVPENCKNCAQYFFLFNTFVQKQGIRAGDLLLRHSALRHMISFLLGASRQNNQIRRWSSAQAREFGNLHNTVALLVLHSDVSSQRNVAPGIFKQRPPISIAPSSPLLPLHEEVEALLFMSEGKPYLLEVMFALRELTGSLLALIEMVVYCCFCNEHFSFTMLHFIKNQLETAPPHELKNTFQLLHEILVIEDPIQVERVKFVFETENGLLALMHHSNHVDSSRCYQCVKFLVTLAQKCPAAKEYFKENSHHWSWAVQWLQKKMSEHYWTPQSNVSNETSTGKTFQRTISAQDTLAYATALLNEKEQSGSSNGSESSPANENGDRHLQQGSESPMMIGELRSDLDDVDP

Cc1nc(CNC(=O)CCl)c2ccccn12.Cl
inactive: [1] -0.106 | [2] 0.0129 | [3] -0.108 | [4] -0.0552 | [5] -0.23
